# This is part of a sample that, as a whole, favours compounds with a hit. Of some 83,000 tested, about 20% had one in any assay.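 Plates (96-well) were seeded with cells, treated with compound at one concentration, and incubated for 48 hours before percent growth was determined.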 Values without a mark were called inactive. The source made the active and inactive calls. The calls were made as follows: active = growth percent below 10; inactive = the rest.
# Test system: HL-60(TB) leukemia
# Assay: NCI-60 one-dose screen, 48 h (100 = growth as untreated, 0 = no growth, -100 = all killed)
# Details: 10 µM unless noted
row,SMILES,growth
1,COc1ccc(-c2ccccc2)cc1-c1c(Nc2cc(Cl)cc(Cl)c2O)c(=O)c1=O,-29.8% (active)
2,CNCCCC12CCC(c3ccccc31)c1ccccc12,71%
3,CCOC(=O)c1c2c(n3cccc(Cl)c13)C(=O)c1ncccc1C2=O,34%
4,O=C1/C(=C/c2ccccc2)CN(C(=O)CCN2CCC(=NO)CC2)C/C1=C\c1ccccc1,5.03% (active)

# From PubChem BioAssay (NCI)
